# RE007 growth inh = less growth of the S. pombe RE007 Vpr strain; S. pombe RE007 Vpr strain, BacTiter-Glo ATP luminescence, 24 h; Potency, µM (doses to about 92.2 µM), usual class: inhibitors; 0.21% of 360,000 active; AID 651644; active means well fitted falling curve with a large enough effect; inconclusive means small, poorly fitted or top-dose-only effect; inactive means no such curve, though single readings can be large or run the other way; further: nearly all actives have a fitted effect of over 50% in size
#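 Fission yeast RE007 carrying one integrated HIV-1 vpr copy, seeded at OD 0.01 in PMG+AL medium with 23 nL pinned compound. Grown 24 h at 30 degrees; viability read by BacTiter-Glo luminescence after 5 min.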
# AmpC inh no detg = inhibitors of E. coli AmpC beta-lactamase without detergent; AmpC nitrocefin hydrolysis, absorbance 480 nm, 0.0001% Triton; Potency, µM (top dose mostly 57.1 µM), most hits filed as inhibitors; P00811; 0.52% of 330,000 active; further: nearly all actives have a fitted effect of over 20% in size
# Target sequence (P00811 whole entry, looked up): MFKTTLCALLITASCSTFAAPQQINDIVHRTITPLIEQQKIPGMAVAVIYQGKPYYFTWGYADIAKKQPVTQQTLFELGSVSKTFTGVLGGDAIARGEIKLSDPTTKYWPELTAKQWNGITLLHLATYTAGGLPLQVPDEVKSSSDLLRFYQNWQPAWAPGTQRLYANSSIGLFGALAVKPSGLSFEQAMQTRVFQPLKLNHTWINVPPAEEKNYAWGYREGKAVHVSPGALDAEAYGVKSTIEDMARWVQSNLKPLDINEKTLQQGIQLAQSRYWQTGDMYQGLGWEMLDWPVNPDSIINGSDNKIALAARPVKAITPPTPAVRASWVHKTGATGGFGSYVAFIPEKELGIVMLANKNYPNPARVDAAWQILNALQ
#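 AmpC (5.3 nM in the dispensed reagent) in 20 mM phosphate pH 7.0 with 0.01% (detergent screen) or 0.0001% Triton X-100 was preincubated with compounds for 15 min at room temperature. Nitrocefin was then added from an 800 uM solution, and hydrolysis was followed at 480 nm.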
# AmpC inh detg = blocks E. coli AmpC beta-lactamase in detergent assay. P00811. AmpC hydrolysis of nitrocefin, absorbance 480 nm, 0.01% Triton. Potency, µM (series often up to 114 µM), most hits filed as inhibitors. 0.041% of 370,000 active. AID 485294; further: nearly all actives have a fitted effect of over 25% in size
#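 AmpC (5.3 nM in the dispensed reagent) in 20 mM phosphate pH 7.0 with 0.01% (detergent screen) or 0.0001% Triton X-100 was preincubated with compounds for 15 min at room temperature. Nitrocefin was then added from an 800 uM solution, and hydrolysis was followed at 480 nm.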
# Giardia FBPA inh = inhibitors of Giardia lamblia fructose-1,6-bisphosphate aldolase. A8B2U2. AID 2451. Potency, µM (series often up to 59.6 µM), usual class: inhibitors. 0.71% of 290,000 active. purified Giardia FBPA; further: nearly all actives have a fitted effect of over 55% in size
# Target sequence (A8B2U2 whole entry, looked up): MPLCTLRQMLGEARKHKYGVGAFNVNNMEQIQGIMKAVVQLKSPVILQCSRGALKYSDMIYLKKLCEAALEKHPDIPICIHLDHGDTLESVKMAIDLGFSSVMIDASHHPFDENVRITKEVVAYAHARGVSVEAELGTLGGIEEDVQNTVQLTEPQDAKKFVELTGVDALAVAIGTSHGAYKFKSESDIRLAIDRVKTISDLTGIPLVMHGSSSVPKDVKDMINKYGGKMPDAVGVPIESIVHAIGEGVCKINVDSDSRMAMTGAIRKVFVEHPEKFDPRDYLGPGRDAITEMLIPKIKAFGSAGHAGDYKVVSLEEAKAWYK
#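 40 nM FBPA preincubated 10 min at RT with compound (up to 57.5 uM final), then substrate plus GAPDH/TPI/NAD/arsenate coupling and diaphorase/resazurin added. Fluorescence read after 20 min at RT, 525/598 nm.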
# Sm TGR inh = S. mansoni TGR enzyme inhibition | purified TGR, DTNB reduction, TNB absorbance 405 nm | Potency, µM (top dose mostly 114 µM), usual class: inhibitors | 3% of 360,000 active | Q962Y6; further: nearly all actives have a fitted effect of over 60% in size
#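 Kinetic colorimetric format: TGR-catalysed, NADPH-driven DTNB reduction monitored via TNB absorbance. Enzyme dispensed at 20 nM; compound exposure 15 min at room temperature before reaction start.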
# A number is an active result; i = inactive; ? = inconclusive; nt = no result given; [ ] = another dose, or the depositor's remark. Compounds with a hit are over-represented: about 3.4% of the library has one in this group of screens. Unless noted, the call rests on the fitted dose curve; in most records, active means well fitted curve in the direction sought with a large enough effect; inconclusive means small, poorly fitted or top-dose-only effect, or another doubt; inactive means no such curve, though single readings can be large; an effect the other way counts as inactive or inconclusive.
SMILES,RE007 growth inh,AmpC inh no detg,AmpC inh detg,Giardia FBPA inh,Sm TGR inh
CN(C)c1cccc(C(=O)NCc2ccccc2Cl)c1,i,i,i,i,i
COC(=O)C1=C(C)N(Cc2ccco2)C(=O)N[C@H]1c1ccc(Br)cc1,nt,i,?,i,35.5µM
CCC(C)(C)c1ccc(OCCCC[n+]2ccc(C)cc2)c(C(C)(C)CC)c1,?,i,i,i,i
CCc1ccc(/C=N/NC(=O)c2c[nH]c3ccccc23)s1,i,22µM,i,i,i
CCn1c(N)c(C(=O)NCc2ccc3c(c2)OCO3)sc1=S,i,i,?,i,i
Cc1ccccc1CN1C(=O)C(C)S/C1=N/N=C/c1ccco1 (stereo not given),i,i,i,i,25µM
Cc1c(C(=O)OCc2ccccc2)[nH]c2c1C(=O)CC(c1ccco1)C2 (stereo not given),i,?,i,i,?
COc1ccccc1NC(=O)Cn1c(=O)oc2ccccc21,i,0.4µM,i,i,i
Cc1ccc(C(C)(O)CS(=O)(=O)Cc2ccccc2Cl)cc1 (stereo not given),i,i,i,i,50.1µM
Cc1ccc(S(=O)(=O)c2ncccc2[N+](=O)[O-])cc1,i,i,i,i,0.355µM
O=C(NC1CCCC1)C(c1ccncc1)N(Cc1ccccc1)C(=O)c1ccc(-c2ccccc2)[nH]1 (stereo not given),i,i,?,i,?
Cc1ccnc(NC(c2cccnc2)c2ccc3cccnc3c2O)c1 (stereo not given),i,i,i,i,nt
CCn1c(O)c(/C=N/NC(=O)c2ccccc2)c(=O)[nH]c1=S,i,i,i,i,i
NC(=S)Nc1cc(Cl)cc(Cl)c1,i,i,i,i,i
O=C(CSc1nnc(C2CCCCC2)n1-c1ccccc1)NCc1ccco1,i,i,?,i,45µM
Cc1ccc(S(=O)(=O)N2CCC(=O)N(C(CO)C(C)C)CC2)cc1 (stereo not given),i,i,i,i,i
COc1cccc(-c2cccc(NC(=O)C3CCN(Cc4ccc(C)o4)CC3)c2)c1,i,i,i,nt,50µM
COc1ccc(C(=O)NCC(=O)NC2=NCCS2)cc1,i,35.5µM,?,i,i
COc1ccccc1CC(=O)N1CCN(S(=O)(=O)c2ccccc2)CC1,i,i,i,nt,i
O=C(CCc1ccc(O)c(O)c1)N/N=C/c1cc2c(cc1[N+](=O)[O-])OCO2,i,i,?,i,15.8µM
O=[N+]([O-])c1cc([N+](=O)[O-])c2cccnc2c1Oc1ccccc1O,i,i,i,i,0.282µM
O=c1c(C(c2ccccc2)c2c(O)nc3n(c2=O)CCS3)c(O)nc2n1CCS2,i,i,?,i,1.78µM
Cc1ccc(S(=O)(=O)Cc2ccc(C(=O)N3CCCC3)o2)cc1,i,i,i,i,45µM
Cc1ccc(C(CCN(Cc2ccccc2)C(=O)c2ccco2)c2ccco2)cc1 (stereo not given),i,?,i,i,20µM
N#CCCn1c(SCC(=O)NCc2ccco2)nc2ccccc21,i,i,i,i,39.8µM
SMILES,RE007 growth inh,AmpC inh no detg,AmpC inh detg,Giardia FBPA inh,Sm TGR inh
Cc1cccc(NC(=S)N2CCN(Cc3ccccc3)CC2)c1C,i,i,i,i,i
C[C@@H]1CN([C@H](C)CO)C(=O)CCCn2nncc2CO[C@H]1CN(C)S(=O)(=O)c1ccc(F)cc1,i,nt,nt,nt,nt
Cc1ccc(Cn2ccsc2=NC(=O)COC(=O)c2ccc(NC(=O)CC#N)cc2)cc1,i,i,i,nt,i
COc1cc(NC(=S)Nc2cccnc2)cc(OC)c1,i,i,i,i,45µM
Cc1ccc(-c2cnc3c(Cl)c(C)nn3c2)cc1,i,i,?,i,i
COC(=O)C1=C(NC(=O)C2CCCCC2)CCS1,i,i,i,i,i
O=C(CSc1nnc(Cc2cc(=O)[nH]c(=O)[nH]2)n1-c1ccc(Cl)cc1)NC1CCCC1,i,i,i,i,i
CCOc1ccc(CNC(=O)C2CCN(c3nnc(-n4c(C)ccc4C)s3)CC2)cc1,nt,nt,i,nt,?
CC(=O)c1cccc(N(CC(=O)N2CCCC2)S(C)(=O)=O)c1,i,i,?,i,44.7µM
Cc1cc(Cn2nnnc2-c2ccncc2)cc(C)c1O,i,i,i,i,2.5µM
COc1ccc(C(NC(=O)/C=C/c2ccco2)c2ccc(OC)c(OC)c2)cc1OC,i,i,i,i,8.9µM
Cc1ccsc1C(=O)N1CCCC(CCC(=O)NCc2ccc(F)c(F)c2)C1 (stereo not given),i,i,i,i,i
O=C1C=C(c2ccc(F)cc2OCc2ccccc2)C[C@@H](c2ccc(Cl)cc2)C1,i,i,i,nt,i
COC(=O)C1=C(C)N(Cc2ccccc2)[C@]23O[C@](C(=O)OC)(C(=O)N2C1c1ccccc1)C1C(=O)N(c2ccccc2)C(=O)C13 (stereo not given in full),nt,nt,nt,i[12.9 µM],nt
CCCCCCCNC(=O)c1cc(-c2ccncc2)nc2ccccc12,i,i,i,i,i
O=C(N/N=C/C=C/c1ccccc1[N+](=O)[O-])c1ccncc1,i,i,i,?,i
CC1CN(C2CCN(S(=O)(=O)c3ccccc3)CC2)CC(C)O1 (stereo not given),i,i,?,i,i
Cc1ccccc1NC(=O)CSc1nc(-c2ccco2)nc2cc(=O)[nH]n12,nt,nt,i,nt,39.8µM
CCn1ncc(CNC(=O)CCCSc2nc(-c3ccco3)cc(C(F)(F)F)n2)c1C,i,i,i,i,40µM
O=C(CSc1cn(CCNC(=O)c2ccccc2F)c2ccccc12)Nc1ccccc1F,nt,nt,i,nt,i
CCCCN(C(=O)C1=COCCO1)c1c(N)n(CCCC)c(=O)[nH]c1=O,i,i,i,nt,i
Cc1ccc(CN2CCC(Oc3cccc(C(=O)NCc4cccnc4)c3)CC2)o1,i,i,i,nt,32µM
CCOc1ccc2nc(N(CCN(CC)CC)C(=O)c3cccc([N+](=O)[O-])c3)sc2c1,i,i,i,i,i
Cc1ccc(-c2nc(CS(=O)(=O)CC(=O)NC3CC3)c(C)o2)cc1,i,i,i,nt,31.6µM
CNC(=O)c1nnsc1S(=O)c1ccc(Cl)cc1 (stereo not given),35µM,i,?,i,0.32µM
COC(=O)C1=C(C)N(c2ccc(OC)c(OC)c2)C(=O)C1,i,i,?,i,?
Cc1cnc(CNC(=O)CC2C(=O)NCCN2Cc2cccc(F)c2F)cn1 (stereo not given),i,i,i,i,17.8µM
CCSc1nnc(NC(=O)C2Cc3ccccc3CN2C(=O)c2ccco2)s1 (stereo not given),i,i,?,i,31.6µM
